# Laboratory results reported in PubChem BioAssay AID2380 (Sanford-Burnham Center for Chemical Genomics, 2010).
# The campaign covered roughly 330,000 compounds. About 960 (0.29%) were called active.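 The calls were made as follows: active = compounds whose signal lies at least 3.5 SD above the mean of all wells on their plate; inactive = the rest.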 Many of the other results were omitted from the sample, so actives are more common in it than they were.
# Experiment: inducers of MIN6 beta-cell proliferation, primary screen, ATP luminescence, uHTS (AID 2380);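 also: 0% = DMSO-treated cells in low-serum medium and 100% = 10% serum control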
# Settings: MIN6 cells proliferation, ATPlite luminescence, 48 h, at 10 µM, hits give high values
row,SMILES,proliferation
1,CCC1(C)CC(CCNCc2ccc(N(C)C)cc2)(c2ccc(F)cc2)CCO1 (stereo not given),-4.45% (inactive)
2,CC(=O)c1ccc(OC(NC(=O)Cc2ccccc2)C(Cl)(Cl)Cl)cc1 (stereo not given),-1.48% (inactive)
3,O=c1[nH]c(=O)n(Cc2ccccc2)c(O)c1/C=N/Nc1c(F)c(F)c(F)c(F)c1F,1.39% (inactive)
4,COC(=O)C1=C(c2ccc(Cl)c(C(F)(F)F)c2)C[C@@H]2CC[C@H]1N2C(=O)NC(C)C,"-1.97% [100% = growth in 10% serum, cells starved in 0.2% serum] (inactive)"
5,c1ccc(CCNC2CCCCCC2)cc1,1.52% (inactive)
6,COc1cc(OC)cc(C2(C#N)CCN(C)CC2)c1,-0.56% (inactive)
7,CCOc1cccc(=NC2CCCCC2)c2c(C)[nH]c(C)c12,-3.34% (inactive)
8,O=C(N/N=C/c1c(O)n(C2CC2)c(=S)[nH]c1=O)c1ccccc1,-1.64% (inactive)
9,c1cc2c(cc1CCNC1CCCCCC1)OCO2,8.35% (active)
10,COC(=O)COc1cc(C)cc2oc(=O)c3c(c12)CCCC3,5.08% (active)
11,O=C(N/N=C/c1c(O)n(Cc2ccccc2)c(=O)[nH]c1=O)c1ccccc1,5.26% (active)
12,Cc1cc(OCc2cc(C(=O)O)oc2C)c2c3c(c(=O)oc2c1)CCCC3,-3.8% (inactive)
13,CC1(C)Cc2c(C#N)c(N3CCNCC3)nc(-c3ccco3)c2CS1,-3.88% (inactive)
14,COc1ccc(CNCCc2ccc3c(c2)OCO3)c(OC)c1OC,5.73% (inactive)
15,COc1ccc(C(=O)CC2C(=O)N(C)C(=O)N(C)C2=O)cc1,-0.73% (inactive)
